HCMV antiviral – human cytomegalovirus inhibition; HFF cells, HCMV-luciferase reporter, 72 h; active compounds read low; activity change, negative = inhibition, % at 57.5 µM; 410,000 tested, 4.5% active; in the data active = activity change below about -60%; inconclusive = no clear call, values can overlap the other calls; inactive = above about -39%
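Two compound doses tested in HFFs infected with HCMV-luciferase, MOI 1 PFU/cell, 72 h at 37C. Lysate luminescence read with OneGlo; data normalized against buffer-only and 10uM Salinomycin inhibitor controls.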
Sm TGR block – S. mansoni TGR enzyme inhibition; 360,000 tested, 3% active; AID 485364; Potency, µM (top dose mostly 114 µM), actives largely listed as inhibitors; purified TGR, DTNB reduction, TNB absorbance 405 nm; note: nearly all actives have a fitted effect of over 60% in size
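First, TGR (20 nM dispensed) and NADPH were mixed with compound. Second, a 15 min room-temperature incubation followed. Third, further NADPH and then DTNB were added to start the reaction. Finally, TNB absorbance was monitored kinetically.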
Pf growth 96h – P. falciparum growth inhibition at 96 hour, primary screen for plastid delayed-death inhibitors | P. falciparum luciferase reporter growth, 96 h | Potency, µM (series often up to 28.7 µM), most hits filed as inhibitors | 320,000 tested, 6.9% active | AID 504834
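Erythrocytes infected with luciferase-expressing P. falciparum were dispensed at 2% hematocrit and 0.05% parasitemia (final), then incubated with compounds 96 hours at 37 C in 5% CO2. Luminescence after detection reagent addition reported growth.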
SARS PLP yeast – blocks SARS-CoV papain-like protease in a yeast assay. S. cerevisiae expressing SARS-CoV PLpro, growth rescue. 330,000 tested, 0.19% active. Potency, µM (highest dose often 32.9 µM), hits mostly activators; calls by dose curve; note: nearly all actives have a fitted effect of over 55% in size
HCV inhibitor – HCV inhibition; Potency, µM (doses to about 41.8 µM), actives largely listed as inhibitors; 340,000 tested, 3.4% active; Huh7.5.1 HCVcc-Cre infection, luciferase reporter, 44 h; AID 651820
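Seed cells (1,000/well) for 4 h; treat with compound and infect with HCVcc-Cre, moi about 0.5. Incubate 44 h, then detect luciferase activity.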
Pf growth 48h – P. falciparum growth inhibition at 48 hours (one generation) | Potency, µM (titrated, usually from 28.7 µM), most hits filed as inhibitors | AID 504832 | 310,000 tested, 5.9% active | P. falciparum luciferase growth in erythrocytes, 48 h
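Compounds are pin-transferred into medium, infected erythrocytes (2% hematocrit, 0.1% parasitemia final) are added, and plates sit one parasite generation at 37 C in 5% CO2. Detection reagent is then added and luminescence measured.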
Numbers stand for hits; 0 = inactive; ? = inconclusive; - = not tested or not shown. Sampled rows, rich in hits. Any-hit rate of the full collection: about 15%. Unless noted, calls come from the whole dose curve; as a rule, active = well fitted curve in the direction sought with a large enough effect; inconclusive = small, poorly fitted or top-dose-only effect, or another doubt; inactive = no such curve, though single readings can be large; an effect the other way counts as inactive or inconclusive.

SMILES	HCMV antiviral	Sm TGR block	Pf growth 96h	SARS PLP yeast	HCV inhibitor	Pf growth 48h
Cc1nnsc1C(=O)Oc1ccccc1Cl	0	45µM	-	-	-	-
Cc1ccc(C(=O)NC(NC(=S)Nc2ccc(S(N)(=O)=O)cc2)C(Cl)(Cl)Cl)cc1 (centres undefined)	0	0	0	0	0	0
CC[C@@]1(C(=O)OC)N[C@H](CN(C)S(=O)(=O)c2ccc(C(F)(F)F)cc2)[C@@H]2C(=O)N(C)C(=O)[C@@H]21	0	-	-	0	0	-
Cc1nn(C)cc1C(=O)Nc1c(C)nn(Cc2ccccc2Cl)c1C	-80	0	?	0	0	0
O=C(Cn1ncc2c3ccccc3n(Cc3ccccc3)c2c1=O)NCCCN1CCCCC1	0	0	-	-	-	-
O=C(Oc1ccc[nH]c1=O)c1cc([N+](=O)[O-])cc([N+](=O)[O-])c1	0	79µM	0	0	0	?
CC(=O)N1CN(Cc2ccccn2)Cc2c1sc1c2CCCC1	0	39.8µM	-	0	0	0
CCOC(=O)C[C@@H]1OC[C@H](Cc2ccccc2)N1S(=O)(=O)c1ccc(C)cc1	0	-	-	-	-	-
CC(C)(C)C(=O)Nc1ccc(C(=O)CSc2nnc(C3CC3)n2C2CC2)cc1	0	0	0	0	0	0
O=C(N/N=C/C=C/c1ccc([N+](=O)[O-])cc1)C1COc2ccccc2O1 (centres undefined)	0	0	12µM	0	0	0
Cc1cccc(CSc2nc(=O)c3c(n2C)NC(=O)CC3c2cc(F)cc(F)c2)c1 (centres undefined)	0	0	-	-	-	-
CCOC(=O)C(O)(c1ccc(N(C)C(=O)c2ccc(Cl)c(Cl)c2)cc1)C(F)(F)F (centres undefined)	0	0	10µM	?	0	?
CCOc1ccc(C(=O)Nc2ccc3nc(N(CC)CC)cc(C)c3c2)cc1	-86.1	0	-	-	-	-
CC(C)n1c(SCC(=O)N2CCCC2)nc2c1c(=O)n(C)c(=O)n2C	0	0	0	0	0	?
Cn1c(NN)nc2c1c(=O)n(Cc1ccccc1)c(=O)n2C	0	0	0	0	0	12µM
Cc1ccc(C(=O)NC(=S)/C=C2\N(C)c3ccccc3C2(C)C)cc1	-68	0	?	0	11µM	0
O=C(Nc1ccccc1)c1ccc(S(=O)(=O)NCc2ccco2)cc1	0	?	0	0	?	0
CCOC(=O)C1(c2ccccc2)CCN(CCC(=O)Nc2ccc(OC)cc2)CC1	0	-	-	-	-	-
CCN(CC)S(=O)(=O)c1ccc2[nH]cc(C(=O)NCCCN3CCCCC3)c(=O)c2c1	0	0	?	0	0	?
COc1ccc(/C=N/Nc2nc(C)cc(-c3ccccc3)n2)cc1OC	-86.3	0	?	0	?	0
Cc1cc(C)c2[nH]c(C(=O)Nc3ccc(F)cc3Br)cc2c1	0	0	0	0	0	0
CCOc1ccccc1CNc1ncnc2c1nc1n2CCCC1	-81.2	0	-	-	-	-
Cc1ccc(Cl)cc1NC(=S)N(CCCN1CCN(C)CC1)Cc1cccs1	0	0	0	0	6.3µM	0
Cc1ccc(-c2cccc(CN3CCN(C(C)C)C(CCO)C3)c2)o1 (centres undefined)	0	35µM	?	0	0	0
Cn1c(-c2ccc[nH]c2=O)nc2cc(Cl)ccc21	0	0	0	0	0	?
SMILES	HCMV antiviral	Sm TGR block	Pf growth 96h	SARS PLP yeast	HCV inhibitor	Pf growth 48h
Clc1ccc(-c2n[nH]c3c2CCCC3)cc1	-72.2	0	0	0	10µM	0
C=CCn1c(COc2ccc(Cl)cc2)nnc1SCC(=O)N1CC(=O)Nc2ccccc21	0	0	?	0	?	?
COc1ccc(CC2SC(N)=NC2=O)cc1 (centres undefined)	0	0	?	0	0	0
Nc1ccc(NC(=O)NC2CCCCC2)cc1[N+](=O)[O-]	0	0	0	0	0	0
FC(F)(F)c1cccc(N2CCN(c3ncnc4c3nc3n4CCCC3)CC2)c1	-72.9	0	-	-	-	-
Fc1cccc(F)c1/C=C/c1ccc2ccccc2n1	0	0	0	0	0	0
O=C1OC(c2ccc(F)cc2)=C/C1=C\c1ccc([N+](=O)[O-])o1	-	4µM	0	0	-	0

Compound activity deposited in PubChem BioAssay by National Center for Advancing Translational Sciences (NCATS).
